PubChem BioAssay AID422 (Emory University Molecular Libraries Screening Center, 2006)
Several values for one entry are separate records, joined by “and”; a condition that tells them apart may be missing. Identical values can stand only once. The campaign covered roughly 160,000 compounds. About 310 (0.19%) were called active. No stated cut-off is given here; in the data, active means inhibition above about 30%; inactive means the rest. Shown is part of a subset that was picked to be rich in actives. A structure can be active in one record and inactive in another.

target: 14-3-3 protein gamma (Homo sapiens) (UniProt P61981); assay: modulators of 14-3-3 gamma protein binding, primary screen, biochemical, fluorescence polarization (AID 422); conditions: FP, 14-3-3gamma / TMR-pS259-Raf peptide binding; at 40 µM; stronger effect = higher value;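 further: 0% = protein plus tracer without compound and 100% = blank with tracer alone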
Sequence (P61981 whole entry, looked up): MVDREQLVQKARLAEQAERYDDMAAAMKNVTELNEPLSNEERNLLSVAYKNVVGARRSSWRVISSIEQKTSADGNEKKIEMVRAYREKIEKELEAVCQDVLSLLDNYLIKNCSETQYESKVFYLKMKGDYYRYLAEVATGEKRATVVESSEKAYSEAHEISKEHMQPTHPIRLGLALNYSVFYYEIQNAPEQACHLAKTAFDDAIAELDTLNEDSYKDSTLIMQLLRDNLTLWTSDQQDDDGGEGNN

inhibition, active:
O=C(c1ccco1)N1CCN(c2ccc([N+](=O)[O-])c(NCc3cccnc3)c2)CC1 46.1%
COc1cc2ccccc2cc1C(=O)NCCc1ccccc1 76%
O=C1c2cccc3c(N=Cc4ccccc4O)ccc(c23)C(=O)N1c1ccccc1 31.4%
Cc1cc2c3c(ccc(N)c3n1)C(=O)c1ccccc1-2 127%
CN1C(=O)c2cccc3c(N)ccc(c23)C1=O 85.5%

inhibition, 45.7% (active) and 3.37% (inactive):
Cc1ccccc1CN1CCN(CC(=O)NCc2ccccn2)C1=O

inhibition, inactive:
O=C(Nc1cccc2cccnc12)c1cccc(N2C(=O)CCC2=O)c1 2.56%
COc1cc([N+](=O)[O-])ccc1NC(=O)C1CC(=O)NC(=Nc2ccc(C)cc2)S1 (stereo unspecified) 1.95%
COc1ccc(N=Cc2c(O)[nH]c3ccccc23)cc1OC -6.05%
O=C(O)c1c[nH]c2ccc(S(=O)(=O)N3CCN(c4cccc(Cl)c4)CC3)cc2c1=O -20.1%
CCN(CC)c1ccc2cc(C(=O)O)c(=O)oc2c1 -6.88%
Cc1ccccc1N1C(=O)C2C3C=CC(C4CC34)C2C1=O (stereo unspecified) 8.35%
CCOCCn1cnc2sc(C(=O)N3CCN(c4ccccn4)CC3)c(C)c2c1=O 1.28%
CCN(CC)c1ccc2cc(C(N)=O)c(=Nc3ccc(C(N)=O)cc3)oc2c1 3.05%
CCOc1ccccc1C(=O)Nc1ccc(I)cc1C -132%
CC(C)(C)c1ccc(C2SCC(=O)N2c2ccccc2F)cc1 (stereo unspecified) -3.17%
Cc1cc(OCC(=O)Nc2sc3c(c2C(N)=O)CCCC3)ccc1[N+](=O)[O-] -9.64%
CSc1nnc2c(n1)OC(c1ccc3c(c1)OCO3)Nc1ccccc1-2 (stereo unspecified) 6.07%
CCc1ccccc1NC(=O)c1cc2cc3ccc(OC)cc3nc2o1 17.8%
COc1cc(OC)c(C2C(C(=O)O)c3cc(OC)c(OC)cc3C(=O)N2C)cc1OC (stereo unspecified) 4.71%
Clc1ccc2nc(-c3ccsc3)c(NC3CCCCC3)n2c1 1.17%
O=C(Cc1ccc(Cl)cc1)Nc1cccc(-c2nc3ccccc3o2)c1 -129%
O=[N+]([O-])c1ccc(N2CCN(S(=O)(=O)c3ccc4ccccc4c3)CC2)cc1NCc1ccco1 -5.05%
CCC(C)Nc1ncnc2c1cnn2-c1cccc(C)c1 (stereo unspecified) 2.9%
O=C(NCCC1=CCCCC1)c1ccc2c(=O)n(Cc3cccc(Br)c3)c(=S)[nH]c2c1 -9.75%
CC(C)(C)c1ccc(-c2nc(Cc3ccc(Cl)cc3)no2)cc1 -5.54%
O=C(Nc1c2c(nn1-c1ccc(F)cc1)CSC2)c1cccc(F)c1 -4.31%
COc1ccc(NC(=O)c2cc([N+](=O)[O-])ccc2Cl)cc1OC -12.3%
CCc1ccc2oc(-c3cc(NC(=O)c4ccc(OC)cc4)ccc3Cl)nc2c1 -44.5%
COc1cc2c(cc1OC)C(COc1ccc3c(C)cc(=O)oc3c1)N(C(=O)c1cc(C)cc(C)c1)CC2 (stereo unspecified) -4.93%
COc1ccc2cc(-c3nnc(Nc4ccccc4F)s3)c(=O)oc2c1 -11.4%
CC1CCN(CCCNC(=O)C2CC(=O)N(C3CCCCCCC3)C2)CC1 (stereo unspecified) 3.07%
COc1ccc(C2C=C(c3ccc(OC(F)F)cc3)Nc3ncnn32)cc1 (stereo unspecified) 4.5%
O=C(COc1ccc(C2CCCCC2)cc1)Nc1ccc(-c2nc3ncccc3o2)cc1 -12.3%
CC1CC(C)CN(CCCNC(=O)C2c3ccccc3C(=O)N(C)C2c2cccs2)C1 (stereo unspecified) 4.52%
COC(=O)C1=C(C)N=C2SC(C)C(=O)N2C1c1ccc(C)cc1 (stereo unspecified) -10.9%
COc1ccc(CCNC(=O)c2cc(Cl)ccc2OC)cc1 -6.62%
CCOc1cc2c(cc1OCC)C1C(C(=O)NCCN3CCOCC3)c3ccccc3C(=O)N1CC2 (stereo unspecified) 8.01%
COc1cc2ccccc2cc1C(=O)Nc1nc(-c2c(OC)ccc3ccccc23)cs1 -0.5%
COCCn1c(=S)[nH]c2cc(C(=O)N3CCN(C(=O)c4ccco4)CC3)ccc2c1=O 2.47%
O=C(NCCc1ccccc1)C1Cc2ccccc2CN1S(=O)(=O)c1cccs1 (stereo unspecified) -6.94%
Cc1ccc(-c2nc3ccccc3c(C(=O)O)c2C)s1 -5.29%
Cc1ccc(/C(O)=C2\C(=O)C(=O)N(CCC(=O)O)C2c2ccc(Br)cc2)cc1 (stereo unspecified) -1.96%
COc1ccc(C2=NN(c3ccccc3)C(c3ccc(F)cc3)C2)cc1 (stereo unspecified) -10.6%
COc1ccc(NC(=O)CSc2nc3nc(C)cc(C)n3n2)c(OC)c1 -15.5%
O=C1NC2=C(C(=O)c3ccccc32)C(c2ccccc2)S1 (stereo unspecified) 3.21%
Cc1ccc(NC(=O)c2cccc(Oc3ccc(C#N)cc3)c2)cc1 -12%
CC(NC(=O)C(Cc1ccc([N+](=O)[O-])cc1)N1C(=O)c2ccccc2C1=O)c1ccc(CCBr)cc1 (stereo unspecified) -10.4%
Cc1sc(NC(=O)c2cc(=O)c3ccccc3o2)nc1-c1ccccc1 0.55%
Cc1ccc2[nH]cc(C(=O)c3ccccc3)c(=O)c2c1 -15%
COC(=O)c1ccccc1NC(=O)CCCn1nc([N+](=O)[O-])c(Cl)c1C -3.89%
O=C(CN1CCCN(S(=O)(=O)c2ccc(Br)cc2)CC1)Nc1ccccc1F -7.48%
CCCCNC(=O)c1c[nH]c2ccc(S(=O)(=O)Nc3cccc(OC)c3)cc2c1=O -22.6%
O=C(NCc1ccco1)c1ccc2c(=O)n(Cc3ccc(Cl)cc3)c(=S)[nH]c2c1 -14.3%
CCCCN(CC)C(=O)C1c2cc(OC)c(OC)cc2C(=O)N(C)C1c1ccccc1F (stereo unspecified) -7.13%
CCOC(=O)c1ccc(N2C(=O)C3CCCCC3C2=O)cc1 (stereo unspecified) -3.67%
CCCCCc1ccc(S(=O)(=O)Nc2cnc3ccccc3c2)cc1 0.52%
O=C(OC(c1ccccc1)c1nccc2ccccc12)c1ccc([N+](=O)[O-])cc1 (stereo unspecified) -10%
Cc1cc(OCC(=O)Nc2ncc(S(=O)(=O)c3ccc([N+](=O)[O-])cc3)s2)cc(C)c1Cl -4.64%
O=C(CCCOc1ccc(Br)cc1)Nc1ncc(Cc2ccc(F)cc2)s1 -2.12%
CCCOc1ccccc1C1NC(=O)NC(C)=C1C(=O)OCC1CCCO1 (stereo unspecified) 3.08%
CN1C(=O)NC(c2cccc(Cl)c2)C2=C1CCCC2=O (stereo unspecified) 2.47%
CC(=O)CCC=C(C)CCC=C(C)C -6.82%
CCCCNC(=O)C1c2ccccc2C(=O)N(C)C1c1c[nH]c2ccccc12 (stereo unspecified) -0.96%
CCN1C(=O)c2cccc3c(S(=O)(=O)NC4CC(C)(C)NC(C)(C)C4)ccc1c23 -11.1%
COc1ccccc1CNC(=O)c1cc(-c2ccc(Br)s2)nc2ccccc12 -1.85%
O=C(CCS(=O)(=O)c1nc(-c2cccs2)cc(C(F)(F)F)n1)Nc1cc(Cl)ccc1O -33.5%
O=C(NCCCN1CCCC1)c1ccc(N2CCCC2=O)cc1 2.82%
CC1Cc2nc(SCC(=O)Nc3cccc(C(F)(F)F)c3)n(C)c(=O)c2S1 (stereo unspecified) -7.37%
CC(=O)C1=NN(c2ccccc2)C(c2c[nH]c3ccccc23)N1c1ccc(N2CCOCC2)c(Cl)c1 (stereo unspecified) -3.29%
CCOC(=O)c1cc2c(=O)n3ccccc3nc2n(CCCOC)c1=NC(=O)c1cccc(Br)c1 0.86%
